# JMJD2A Tudor: inhibitors of human JMJD2A Tudor domain | O75164 | Potency, µM (titrated, usually from 114 µM), for the others: top-dose activity change, negative = inhibition, usual class: inhibitors | 4.4% of 390,000 active | AlphaScreen JMJD2A-Tudor / H3K4me3 peptide binding; also: % is scaled to controls: 0 for no effect and ±100 for the full control effect; nearly all actives have a fitted effect of over 50% in size
# L3MBTL1 inh-1: inhibitors of human L3MBTL1; Q9Y468; AlphaScreen L3MBTL1–H3K9me1 peptide binding; Potency, µM (series often up to 57.1 µM), inactives show top-dose activity, negative = inhibition, actives largely listed as inhibitors; 0.66% of 230,000 active; AID 485360; also: % is scaled to controls: 0 for no effect and ±100 for the full control effect; nearly all actives have a fitted effect of over 60% in size
#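 AlphaScreen proximity signal between nickel-chelate acceptor and streptavidin donor beads (final 10 ug/mL) reports binding of 50 nM L3MBTL1 to 75 nM biotin-H3 K9me1 peptide; complex incubated with compounds 30 min at room temperature; cefsulodin titration as control.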
# BAZ2B block: inhibitors of human BAZ2B bromodomain; Q9UIF8; AlphaScreen BAZ2B-H3K14Ac peptide displacement; Potency, µM (doses to about 114 µM), without a hit: at the top dose activity change, negative = inhibition, most hits filed as inhibitors; 4.4% of 360,000 active; AID 504333; also: % is scaled to controls: 0 for no effect and ±100 for the full control effect; nearly all actives have a fitted effect of over 60% in size
#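 AlphaScreen luminescence quantifies BAZ2B engagement of H3K14Ac peptide; the protein and biotinylated peptide are both at 50 nM final, buffer PBS pH 7.4 with 0.01% Tween-20, all steps at room temperature.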
# HP1b binding inh: inhibitors of HP1-beta chromodomain binding to methylated histone tails. Potency, µM (top dose mostly 114 µM), without a hit: at the highest dose activity change, negative = inhibition, most hits filed as inhibitors. AlphaScreen HP1-beta / biotin-H3K9me3 peptide binding. 0.56% of 390,000 active. P83916; also: nearly all actives have a fitted effect of over 70% in size
# Target sequence (P83916 whole entry, looked up): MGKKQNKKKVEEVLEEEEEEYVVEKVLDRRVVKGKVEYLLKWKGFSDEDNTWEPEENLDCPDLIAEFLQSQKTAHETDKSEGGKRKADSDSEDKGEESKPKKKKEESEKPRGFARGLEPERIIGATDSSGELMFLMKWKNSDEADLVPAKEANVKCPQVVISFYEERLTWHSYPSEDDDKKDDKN
#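 HP1-beta protein (50 nM final) preincubated 30 min at room temperature with biotinylated H3(1-18)K9me3 peptide (50 nM) in PBS pH 7.4, 0.01% Tween-20, then compound added for 30 min. AlphaScreen streptavidin donor/nickel chelate acceptor beads (10 ug/mL final), 30 min dark, luminescence read.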
# G9a inh: blocks human histone lysine methyltransferase G9a. Q96KQ7. G9a H3K9 monomethylation, AlphaScreen, 2 h. Potency, µM (top dose mostly 102 µM), for inactives: at the highest dose activity, negative = inhibition, most hits filed as inhibitors. 8.8% of 350,000 active. AID 504332; also: % is scaled to controls: 0 for no effect and ±100 for the full control effect; nearly all actives have a fitted effect of over 75% in size
# Target sequence (Q96KQ7 913-1193 limits assumed): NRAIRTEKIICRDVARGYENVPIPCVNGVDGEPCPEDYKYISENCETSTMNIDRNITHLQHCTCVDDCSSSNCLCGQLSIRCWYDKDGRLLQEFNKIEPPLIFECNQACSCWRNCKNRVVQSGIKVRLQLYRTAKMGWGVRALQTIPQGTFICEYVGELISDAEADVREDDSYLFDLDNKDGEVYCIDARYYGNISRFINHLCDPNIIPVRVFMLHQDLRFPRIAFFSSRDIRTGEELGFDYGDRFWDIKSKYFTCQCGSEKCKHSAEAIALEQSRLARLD
#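 Signal arises when biotinylated H3K9 peptide, once monomethylated, bridges streptavidin donor and antibody-captured acceptor beads. Enzyme at 20 nM was preincubated 15 min with test compounds; peptide 500 nM and SAM 20 uM then reacted for 2 h.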
# L3MBTL1 inh-2: blocks human L3MBTL1 methyl-lysine binding; 91% of 500 active; shares compounds with L3MBTL1 inh-1; Potency, µM, hits mostly inhibitors; AID 540279; L3MBTL1 methyl-lysine binding inhibition, biochemical qHTS; also: nearly all actives have a fitted effect of over 70% in size
# AlphaScreen ctr2: counter-screen for L3MBTL1 inhibitors: AlphaScreen signal interference. shares compounds with L3MBTL1 inh-1. AlphaScreen counterscreen, signal inhibition. Potency, µM (top dose mostly 57.1 µM), for inactives: top-dose activity change, negative = inhibition, actives largely listed as inhibitors. 500 tested, under 10 active; also: 0% is about no effect
# * marks the source's active call; other numbers are inactive results; ? = inconclusive; . = no result shown; [ ] = remark or other dose. Most compounds without a hit are left out; they make up all but 11% or so of the library. Calls follow the shape of the dose curve; as a rule, active = well fitted curve in the direction sought with a large enough effect; inconclusive = small, poorly fitted or top-dose-only effect, or another doubt; inactive = no such curve, though single readings can be large; an effect the other way counts as inactive or inconclusive. Potency is read from the fitted curve at half-maximal effect.
SMILES,JMJD2A Tudor,L3MBTL1 inh-1,BAZ2B block,HP1b binding inh,G9a inh,L3MBTL1 inh-2,AlphaScreen ctr2
COCC(=O)N1CCC2(CCCN(c3ccccn3)C2)CC1,.,.,.,.,8%[12.7 µM],.,.
Cc1nc(N)sc1-c1csc(Nc2cccc(C(=O)O)c2)n1,?,22µM*,50µM*,-1%,45µM*,21*,4%
Cc1cc(C(=O)O)ccc1-c1ccc(/C=C2\NC(=O)N(Cc3ccccc3Cl)C2=O)o1,45µM*,18µM*,45µM*,?,25µM*,7.5*,35%
COc1ccc(S(=O)(=O)/N=C2/NC(=O)/C(=C/c3ccco3)S2)cc1,?,35µM*,?,12%,?,19*,-1%
NS(=O)(=O)c1ccc(NC(=O)CN2CCCN(S(=O)(=O)c3ccc(F)cc3)CC2)cc1,6%,.,12%,42%,-37%,.,.
O=C(Cn1c(=O)n(Cc2ccco2)c(=O)c2c3c(sc21)CCCCC3)c1ccccc1,?,35µM*,-35%,2%,-3%[59 µM],3.8*,-24%
COC(=O)c1c(C)[nH]c(C(=O)C(C)OC(=O)C2CC(=O)N(CCc3ccccc3)C2)c1C (stereo not drawn),-13%,28µM*,56µM*,16%,-31%[2.33 µM],27*,5%
O=C(/C=C/c1ccco1)Nc1scc(-c2ccccc2)c1C(=O)O,-32%,25µM*,-29%,?,50µM*,2.7*,-29%
CCN(CC)S(=O)(=O)c1ccc(N/N=C(\C)c2ccncc2)c([N+](=O)[O-])c1,-16%,.,2%,-30%,15%,.,.
Oc1c(CN2CCN(c3ccccn3)CC2)cc(Cl)c2cccnc12,32µM*,4.5µM*,14µM*,-15%,?,21*,-95%
O=C(CSc1ccccc1)NC1=NCCS1,?,.,1%,17%,-8%,.,.
COc1cc2c(cc1OC)CN(Cc1nc3ccsc3c(=O)[nH]1)CC2,?,25µM*,40µM*,37%,?,21*,-3%
COc1ccc(Cn2c(=O)c3oc4ccccc4c3n(Cc3ccccc3)c2=O)cc1,-4%,.,-1%,28%,2%[59 µM],.,.
O=C(Cn1nnnc1-c1ccccc1F)Nc1ccc(F)c(F)c1,-14%,.,2%,19%,7%[59 µM],.,.
COc1ccc(N2Cc3cccc(C(=O)NC(C)CCc4ccco4)c3C2=O)cc1 (stereo not drawn),45µM*,14µM*,35µM*,?,?,2.7*,9%
Oc1c(N=Nc2ccc(F)cc2)ccc2ccccc12,2.5µM*,7.9µM*,1.4µM*,3.2µM*,2.5µM*,1.1*,0.75µM*
O=C(Oc1c(CN2CCOCC2)cc(Cl)c2cccnc12)c1ccccc1Cl,50µM*,14µM*,11µM*,34%,3%,27*,-16%
Cc1cccc(NC(=O)C2CCC(CNS(=O)(=O)c3csc(C(N)=O)c3)CC2)c1C (stereo not drawn),-3%,.,4%,14%,11%[59 µM],.,.
Cc1ccc(C)c(S(=O)(=O)N2CCN(CC(=O)Nc3ccc4c(c3)OCCO4)CC2)c1,-23%,.,-7%,-7%,4%[12.7 µM],.,.
Cc1nn(-c2ccccc2)c(N)c1N=Nc1cccnc1,?,-15%,-36%,7%,?,.,.
O=c1c2ccccc2n(Cc2ccccc2F)c(=O)n1-c1cccc(F)c1,5%,.,4%,40%,14%[59 µM],.,.
COc1ccc(C2NC(=O)NC3=C2C(=O)CCC3)cc1 (stereo not drawn),-11%,3%,-4%,12%,-12%,.,.
O=C(O)CCc1ccc(-c2cccs2)n1CCC(=O)O,-29%,4µM*,?,28%,20µM*,17*,-21%
CC(C)COc1ccc(C(=O)OCCN2CCCCC2)cc1,-19%,.,4%,73%,19%[2.33 µM],.,.
NC(=O)c1ccccc1NC(=O)Cn1nc(Cc2cccnc2)c2ccccc2c1=O,-32%,.,-19%,9%,?,.,.
SMILES,JMJD2A Tudor,L3MBTL1 inh-1,BAZ2B block,HP1b binding inh,G9a inh,L3MBTL1 inh-2,AlphaScreen ctr2
O=C(CSc1nnc(-c2ccco2)o1)c1ccc[nH]1,-26%,28µM*,45µM*,6%,40µM*,19*,1%
Cc1ccc(-c2ccc(CCC(=O)O)n2CC(=O)O)cc1,?,22µM*,?,15%,2%[12.7 µM],5.3*,-4%
Cc1cc(S(=O)(=O)Nc2c(C(=O)O)[nH]c3ccccc23)ccc1F,-21%,0%,-8%,19%,?,.,.
Cc1ccc(/C=C2\SC(N3CCN(C(c4ccccc4)c4ccccc4)CC3)=NC2=O)o1,?,14µM*,?,-20%,4.5µM*,15*,-2%
O=C(Nc1ccccc1N1CCCCC1)C1CCN(S(=O)(=O)c2ccccc2C(F)(F)F)CC1,12%,-3%,5%,38%,-27%[59 µM],.,.
Cc1cc2c(s1)c1cnn(Cc3cccc(F)c3)c(=O)c1n2C,-27%,.,.,.,.,.,.
COc1cccc(CNC(=O)CN2c3cccc4cccc(c34)S2(=O)=O)c1,?,32µM*,50µM*,3%,?,27*,7%
CCc1ccccc1NC(=O)C1CCN(S(=O)(=O)c2ccc3[nH]c(=O)ccc3c2)CC1,-7%,.,2%,32%[57 µM],2%[59 µM],.,.
Nc1c2c(nc3ccccc13)CCCC2,-17%,0%,-5%,17%,-36%[59 µM],.,.
O=C(CSc1ncccc1-c1nc2ccccc2[nH]1)NCc1ccco1,35µM*,35µM*,56µM*,?,10µM*,21*,?
Cc1ccc(NC(=O)c2cnc(SCC(=O)N3CCOCC3)n(C)c2=O)cc1C,-7%,.,-1%,16%,-3%[59 µM],.,.
O=C(Nc1ccccc1C(=O)NC1CC1)c1ccc([N+](=O)[O-])o1,?,32µM*,?,-22%,?,19*,9%
CCCOc1ccc(CNC(=O)Cn2ncn3c(cc4sc(CC)cc43)c2=O)cc1,5%,.,6%,35%,6%[59 µM],.,.
COc1ccc(NC(=O)CN(C)C(=O)c2cc3c(s2)CCC3)cc1,14µM*,3.2µM*,6.3µM*,13µM*,13µM*,0.75*,5%
Cc1cc(=O)c2cc3nc(-c4cccnc4)oc3c(Br)c2o1,.,32µM*,79µM*,.,40µM*,6*,-3%
Cc1c(O)cc2c(c1O)C(=O)CC(c1ccc(O)cc1)O2 (stereo not drawn),?,4µM*,56µM*,-6%,?,6.7*,7%

# Assay outcomes (PubChem BioAssay)
